# ABHD5-PLIN5 inh = ABHD5-PLIN5 protein interaction inhibition | Q00G26+Q8WTS1 | Split G. princeps luciferase complementation, luminescence, 4 h | inhibition, % at 4 µM | 360,000 compounds, 0.78% hits;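 active = inhibition above the mean inhibition across every tested compound plus 3 SD, cut at about 22% in these data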;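 note: 0% = DMSO only wells and the 100% control is not disclosed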
# Target sequence (Q00G26 whole entry, looked up): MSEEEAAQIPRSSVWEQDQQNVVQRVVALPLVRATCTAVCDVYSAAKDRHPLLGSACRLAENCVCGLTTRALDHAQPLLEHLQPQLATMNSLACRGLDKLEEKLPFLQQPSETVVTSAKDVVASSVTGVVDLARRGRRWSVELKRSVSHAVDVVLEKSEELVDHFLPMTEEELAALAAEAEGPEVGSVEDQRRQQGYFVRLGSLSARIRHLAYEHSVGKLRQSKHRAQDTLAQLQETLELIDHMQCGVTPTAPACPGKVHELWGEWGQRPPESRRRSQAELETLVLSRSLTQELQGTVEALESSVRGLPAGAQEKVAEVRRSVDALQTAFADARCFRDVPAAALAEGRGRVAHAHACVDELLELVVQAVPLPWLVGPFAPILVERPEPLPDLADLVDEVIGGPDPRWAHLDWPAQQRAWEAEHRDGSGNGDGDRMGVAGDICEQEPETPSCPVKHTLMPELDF
# Target sequence (Q8WTS1 whole entry, looked up): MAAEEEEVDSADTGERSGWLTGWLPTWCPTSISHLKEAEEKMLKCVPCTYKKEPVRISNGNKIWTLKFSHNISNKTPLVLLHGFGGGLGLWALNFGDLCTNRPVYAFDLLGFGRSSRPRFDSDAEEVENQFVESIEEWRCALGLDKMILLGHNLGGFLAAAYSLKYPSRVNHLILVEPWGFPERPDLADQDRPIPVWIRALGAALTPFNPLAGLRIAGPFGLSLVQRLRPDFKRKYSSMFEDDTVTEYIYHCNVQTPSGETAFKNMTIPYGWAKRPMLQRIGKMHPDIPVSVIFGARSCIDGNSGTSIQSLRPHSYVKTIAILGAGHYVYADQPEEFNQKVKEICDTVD
# PAX8 reporter = lowers PAX8-driven luciferase in RMG-I cells | RMG-I TPO-luciferase reporter, SteadyGlo, 24 h | inhibition, % at 12.6 µM | 360,000 compounds, 1.2% hits;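 active = mean replicate inhibition at least 60% with every replicate also reaching 60%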;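 note: luciferase light reporting Pax8 driven TPO promoter activity; plate controls were median of neutral control wells for no effect and mitoxantrone controls for full effect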
# EWS-Fli block = inhibitors of EWS/Fli oncoprotein transcriptional activity. A673 NR0B1-luciferase reporter, viability-normalised. inhibition, % at 12.6 µM. 350,000 compounds, 0.67% hits. AID 651661;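 active = mean inhibition of at least 50% after viability correction, with every replicate also passing that limit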;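 note: firefly luciferase signal divided by Alamar Blue viability fluorescence both relative to DMSO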
# Peg3 prom inh = Peg3 promoter activity inhibition. 360,000 compounds, 1.7% hits. HeLa PEG-Prom luciferase reporter, luminescence, overnight. inhibition, % at 20 µM;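 active = inhibition of at least 50% at 20 µM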
# TRPM1 prom inh = reduces MITF-dependent TRPM1 promoter luciferase signal; SK-MEL-5 TRPM1 promoter luciferase, 24 h; inhibition, % at 12.5 µM; 330,000 compounds, 0.83% hits; AID 488899;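 active = mean inhibition across replicates of 60% or more, whatever share of single replicates reaches that level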
# Shn3 inh set2 = Schnurri-3 reporter inhibition in Clone20 osteoblasts | Clone20 osteoblast Shn3 3'UTR firefly luciferase, 24 h | AID 588674 | 360,000 compounds, 0.52% hits | inhibition, % at 12.5 µM;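 active = mean inhibition of at least 75% with every replicate also reaching 75%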;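 note: 0% = median of neutral control wells and 100% = pilot-screen positive control compound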
# * hit, by the source's call; / = not tested or not shown; ! = a repeat was not active. In the library only some 3% were active in any assay of this set; here they are far more common.
SMILES,ABHD5-PLIN5 inh,PAX8 reporter,EWS-Fli block,Peg3 prom inh,TRPM1 prom inh,Shn3 inh set2
CCCCC[C@H]1CN(Cc2ccc(OC)cc2)C(=O)[C@@H]1CC(=O)NCc1ccccc1,7,-11,-1,15,52,89*
C[C@@H]1CN([C@@H](C)CO)C(=O)c2cc(/C=C/c3ccccc3)cnc2O[C@@H]1CN(C)C(=O)Nc1ccc(C(F)(F)F)cc1,/,/,52*,/,/,/
Cc1ccc(CSc2nnc(SCC(=O)N/N=C/c3ccc(C(=O)O)cc3)s2)cc1,-2,-14,60*,-16,-5,-9
Cc1cc(C)c2c(c1)/C(=N/NC(=O)c1ccc(O)cc1)CCC2,1,19,4,-13,-6,1
C[C@H]1CN([C@@H](C)CO)C(=O)c2cc(C#CCC3CCCC3)cnc2O[C@H]1CN(C)C(=O)CN(C)C,/,11,-9,/,/,/
COc1ccc(NC(=O)c2cc3c([nH]c4ccccc43)c(C)n2)cc1,3,10,-16,-12,13,15
CCc1ccc(Nc2n[n+](-c3ccccc3)c(-c3ccc(N(CC)CC)cc3)s2)cc1,4,82*,27,84*,68*,82
CCCN(C)C[C@@H]1Oc2cc(-c3cccc(OC)c3)ccc2S(=O)(=O)N([C@H](C)CO)C[C@@H]1C,/,/,9,/,/,/
CCOC(=O)C1CCCN(C(=O)c2cc(Nc3ccc(OC)cc3OC)nc3ccccc23)C1 (stereo not given),9,-18,/,-6,8,5
CN1C(=O)c2cc(NC(=O)C3CCOCC3)ccc2OC[C@H]2O[C@H](CC(=O)NCC3CC3)CC[C@H]21,/,-16,-11,/,/,/
O=C(c1cccc(F)c1)N1CC(=O)N2[C@H](CO)[C@H](c3ccc(C4=CCCCC4)cc3)[C@@H]2C1,/,-5,-1,/,/,/
CCCNC(=O)Nc1ccc2c(c1)C(=O)N(C)C[C@H](OC)[C@H](C)CN(CCC(F)(F)F)[C@@H](C)CO2,/,/,-13,/,/,/
Cc1noc(C)c1S(=O)(=O)Nc1ccc2c(c1)C(=O)N([C@H](C)CO)C[C@@H](C)[C@@H](CN(C)S(=O)(=O)c1ccc(Cl)cc1)OCCCC[C@H](C)O2,/,70*,-4,/,/,/
C[C@H](CO)N1C[C@H](C)[C@@H](CN(C)C(=O)c2ccc3c(c2)OCO3)Oc2cc(C#Cc3ccccc3F)ccc2S1(=O)=O,/,79*,25,/,/,/
O=C(CCS(=O)(=O)c1ccccc1)Nc1nc2c(s1)COc1ccccc1-2,7,70*,-20,92*,1,1
COc1cc(Cl)c(NC2=CC(=O)C(=O)c3ccccc32)c(OC)c1,0,95*,5,16,96*,19
COCCNC(=O)C[C@H]1C[C@H]2c3cc(NC(=O)COC)ccc3O[C@H]2[C@H](CO)O1,/,5,0,/,/,/
NS(=O)(=O)c1ccc(CNC(=O)/C=C/c2ccco2)cc1,23*,0,-12,-3,8,/
O=C1NC2c3c(I)sc(I)c3C(=O)C2O1 (stereo not given),8,25,29,106*,59,17
O=C(Cc1ccncc1)Nc1ccc2c(c1)[C@@H]1C[C@H](CC(=O)NC3CCCCC3)O[C@H](CO)[C@@H]1O2,/,-5,11,/,/,/
Cc1ccc(C(=O)CSc2nnc3ccccn23)c(C)c1,8,-41,0,-108,-11,-25
CSc1nnc(-c2ccco2)n1-c1ccccc1,4,/,/,14,-4,89*
COc1ccc2c3c(n(C)c2c1)[C@@H](CO)N(C(C)=O)CC31CCN(C(=O)Nc2ccccc2F)CC1,/,/,4,/,/,/
C[C@@H](O)C#Cc1ccc2c(c1)O[C@@H](CN(C)Cc1ccncc1)[C@@H](C)CN([C@@H](C)CO)S2(=O)=O,/,/,0,/,/,/
O=C(Cn1nc(CNc2ccc(Br)cc2)[n+]2c1CCCCC2)c1ccc([N+](=O)[O-])cc1,20,71*,12,4,1,-6
Cc1ccc2nc(N(CCCN(C)C)C(=O)c3ccc(S(=O)(=O)N4CCc5ccccc5C4)cc3)sc2c1,10,33,/,101*,76*,25
C[C@H](CO)N1C[C@H](C)[C@@H](CN(C)Cc2ccc(-c3ccccc3)cc2)Oc2ccc(NC(=O)Nc3ccc(C(F)(F)F)cc3)cc2CC1=O,/,68*,7,/,/,/

# Compound activity: PubChem BioAssay, several laboratories
